Results filed as inconclusive are left out. Active and inactive are the calls of the source. Unless noted, calls come from the whole dose curve; as a rule, active = well fitted curve in the direction sought with a large enough effect in the repeat runs; inconclusive = weak or mixed curves; inactive = no such curve, though single readings can be large; an effect the other way counts as inactive or inconclusive.
Columns and labels:
[1] = qHTS assay to identify small molecule agonists of the TGF-beta/Smad signaling pathway - cell viability counter screen (AID 1346829); note: nearly all actives have a fitted effect of over 45% in size; note: potency is the fitted concentration of half-maximal effect
Method in brief: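 SBE-bla HEK 293T cells plated overnight, compound exposure 5 hr at 37 C. Viability read in the same wells by CellTiter-Glo luminescence after 30 min at room temperature, following the beta-lactamase read.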

[2] = qHTS assay to identify small molecule agonists of the TGF-beta/Smad signaling pathway (AID 1346859; active = well fitted activation curve with a large enough effect in the signal ratio in the repeat runs, not every such curve was filed as active; the % refers to the signal ratio; note: series mostly up to about 77 µM; % is set by controls: 0 for no effect and ±100 for the full control effect)
Method in brief: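 Dual-wavelength fluorescence (460/530 nm emission) quantified beta-lactamase expression under the Smad binding element in HEK 293T cells following 5 hr compound treatment at 37 C.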

[3] = Human pregnane X receptor (PXR) small molecule agonists, qHTS cell viability counter screen (AID 1346977); note: nearly all actives have a fitted effect of over 50% in size; note: potency is the fitted concentration of half-maximal effect
Method in brief: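 HepG2 cells stably carrying the PXR-Luc reporter are cultured with 5% charcoal-stripped FBS and treated with compounds for 24hr. CellTiter-Fluor is added at 23hr and fluorescence is read after 1hr.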

[4] = Caspase-3/7 induction in HepG2 cells by small molecules, qHTS assay (AID 1346978); note: % is set by controls: 0 for no effect and ±100 for the full control effect; nearly all actives have a fitted effect of over 15% in size
Method in brief: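 Wild-type HepG2 cells, 2,000/well, settled 5 hr at 37 C and 5% CO2, then compound-treated for 17 hr; caspase-3/7 activity read by luminescent Caspase-Glo 3/7 after 30 min at room temperature.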

[5] = Caspase-3/7 induction in CHO-K1 cells by small molecules, qHTS assay (AID 1346980); note: nearly all actives have a fitted effect of over 15% in size; note: potency is the fitted concentration of half-maximal effect
Method in brief: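 Wild-type CHO-K1 cells exposed to compounds for 17hr at 37 C, 5% CO2. Caspase-3/7 activity then measured by Caspase-Glo 3/7 luminescence after 30min at room temperature.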

[6] = Caspase-3/7 induction in HepG2 cells by small molecules, qHTS cell viability counter screen (AID 1346981); note: nearly all actives have a fitted effect of over 30% in size; note: potency is the fitted concentration of half-maximal effect
Method in brief: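 Counter screen for cytotoxicity: HepG2 exposed 16 hr to compounds, then CellTiter-Fluor viability signal (fluorescence, 1 hr reagent incubation).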

[7] = target: Nuclear receptor subfamily 1 group I member 2 (Homo sapiens) (UniProt O75469); test: Human pregnane X receptor (PXR) small molecule agonists, qHTS assay (AID 1346982); note: nearly all actives have a fitted effect of over 35% in size; note: potency is the fitted concentration of half-maximal effect; for activation: % is set by controls: 0 for no effect and ±100 for the full control effect
Method in brief: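 Luminescence (ONE-Glo, 30 min RT) after 24 hr compound exposure of PXR-Luc HepG2 cells; cells rested 5 hr post-plating in 5% charcoal-stripped FBS medium.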

[8] = target: Cytochrome P450 2C19 (Homo sapiens) (UniProt P33261); test: Cytochrome P450 Family 2 Subfamily C Member 19 (CYP2C19) small molecule antagonists: luciferase reporter qHTS assay (AID 1671197); note: potency is the fitted concentration of half-maximal effect; nearly all actives have a fitted effect of over 65% in size
Method in brief: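 P450-Glo CYP2C19 system: enzyme-substrate mix with compound 10 min at room temperature, then NADPH regeneration solution, 1 h at 37C. Proluciferin-to-luciferin conversion detected by luminescence after 20 min with detection reagent; ketoconazole as positive control.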

[9] = target: Cytochrome P450 2C9 (Homo sapiens) (UniProt P11712); test: Cytochrome P450 Family 2 Subfamily C Member 9 (CYP2C9) small molecule antagonists: luciferase reporter qHTS assay (AID 1671198); note: potency is the fitted concentration of half-maximal effect; nearly all actives have a fitted effect of over 50% in size
Method in brief: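 P450-Glo proluciferin substrate with CYP2C9 enzyme; 10 min RT preincubation, then NADPH regeneration 1 h at 37C; luciferin detection reagent 20 min RT, luminescence in relative luminescence units.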

[10] = target: Cytochrome P450 1A2 (Homo sapiens) (UniProt P05177); test: Cytochrome P450 Family 1 Subfamily A Member 2 (CYP1A2) small molecule antagonists: luciferase reporter qHTS assay (AID 1671199); note: nearly all actives have a fitted effect of over 50% in size; note: potency is the fitted concentration of half-maximal effect
Method in brief: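 Signal from luciferin formed by CYP1A2 from a proluciferin substrate is read as luminescence, expressed in relative luminescence units. Compounds sit with enzyme 10 min, NADPH-driven reaction runs 1 h, all at room temperature.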

[11] = target: Voltage-gated inwardly rectifying potassium channel KCNH2 (Homo sapiens) (UniProt Q12809); test: Human Ether-a-go-go-Related Gene (hERG) channel small molecule antagonists: fluorescence cell-based qHTS assay (AID 1671200);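 note: hERG-expressing U2OS cells given a thallium stimulus after FluxOR II dye loading; series mostly up to about 77 µM; % is set by controls: 0 for no effect and ±100 for the full control effect; nearly all actives have a fitted effect of over 50% in size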
Method in brief: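 First, 1000 cells per well are seeded and cultured overnight at 37 C. Next, FluxOR II dye is loaded for 1 h at room temperature, protected from light. After 10 more minutes, stimulus is added and fluorescence is read.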

[12] = target: Thyrotropin-releasing hormone receptor (Homo sapiens) (UniProt P34981); test: qHTS assay to identify small molecule antagonists of the thyrotropin-releasing hormone receptor (TRHR) signaling pathway (AID 1346877; active = well fitted inhibition curve with a large enough effect in the repeat runs, not every such curve was filed as active; note: potency is the fitted concentration of half-maximal effect)
Method in brief: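 In this cell-based calcium flux format, HEK293 cells expressing TRHR received test compound for 5 min before the agonist TRH (1 nM final). Dye loading lasted 2 h at 37 °C.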

[13] = target: Thyrotropin-releasing hormone receptor (Homo sapiens) (UniProt P34981); test: qHTS assay to identify small molecule agonists of the thyrotropin-releasing hormone receptor (TRHR) signaling pathway (AID 1346891; calls by dose curve; note: series mostly up to about 58 µM; % is set by controls: 0 for no effect and ±100 for the full control effect)
Method in brief: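 Kinetic fluorescence (3 min, 1 s intervals) reported intracellular calcium after compound transfer onto TRHR-Hek293 cells pre-loaded with dye for 2 h at 37 °C.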

[14] = Caspase-3/7 induction in CHO-K1 cells by small molecules, qHTS cell viability counter screen (AID 1346979); note: potency is the fitted concentration of half-maximal effect; nearly all actives have a fitted effect of over 35% in size
Method in brief: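 Seeding: 1,500 CHO-K1 cells/well. Rest: 5hr, 37C. Treatment: compounds in DMSO, 16hr. Read: CellTiter-Fluor, 1hr, fluorescence.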

[15] = target: Cytochrome P450 2D6 (Homo sapiens) (UniProt P10635); test: Cytochrome P450 Family 2 Subfamily D Member 6 (CYP2D6) small molecule antagonists: luciferase reporter qHTS assay (AID 1671196)
Method in brief: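 Inhibition of CYP2D6 was gauged by loss of luminescence, since light produced tracks the luciferin generated from a proluciferin substrate. A 10 min room-temperature preincubation preceded 1 h NADPH-supported turnover.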

[16] = target: Nuclear receptor subfamily 1 group I member 2 (Rattus norvegicus) (UniProt Q9R1A7); test: Rat pregnane X receptor (rPXR) activation by small molecules, qHTS assay (AID 1346983); details: rPXR luciferase reporter cells, One-Glo luminescence, 24 h; max activation: stronger effect = higher value; note: % is set by controls: 0 for no effect and ±100 for the full control effect; nearly all actives have a fitted effect of over 20% in size
Method in brief: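 Cell-based rPXR activation assay: rPXR cells, 2,000 per well, rested 5hr at 37 C, then exposed to compounds in DMSO for 24 hr at 37 C. Luciferase activity read by One-Glo luminescence after 30 min at room temperature.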

[17] = target: Nuclear receptor subfamily 1 group I member 2 (Homo sapiens) (UniProt O75469); test: CYP3A4 induction through human pregnane X receptor (PXR) by small molecules, qHTS assay (AID 1346984); note: nearly all actives have a fitted effect of over 40% in size; note: potency is the fitted concentration of half-maximal effect; for activation: % is set by controls: 0 for no effect and ±100 for the full control effect
Method in brief: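 DPX-2 reporter cells; 24h cpd, 37C; Luciferin-IPA 3uM final x3h; One-Glo 30 min RT; lumi read.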

[18] = target: Nuclear receptor subfamily 1 group I member 2 (Homo sapiens) (UniProt O75469); test: Human pregnane X receptor (PXR) activation by small molecules, qHTS assay (AID 1346985); note: % is set by controls: 0 for no effect and ±100 for the full control effect; nearly all actives have a fitted effect of over 40% in size
Method in brief: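 DPX-2 cells (HepG2 co-transfected with a PXR response element and a CYP3A4-promoter luciferase construct) were seeded at 2,000 per well, rested 5 hr at 37C, then exposed to DMSO-dissolved compounds for 24 hr. Activation was read as luciferase luminescence.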

[19] = qHTS assay to identify small molecule antagonists of the TGF-beta/Smad signaling pathway - cell viability counter screen (AID 1346824)
Method in brief: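 SBE-bla HEK 293T cells, incubated overnight, then compound plus 0.25 ng/mL TGF-beta1 (stock added) for 5 hr at 37 C. Viability was read in the same wells by CellTiter-Glo luminescence after 30 min at room temperature.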

Sequence of Cytochrome P450 2C9 (Homo sapiens) (P11712 whole entry, looked up): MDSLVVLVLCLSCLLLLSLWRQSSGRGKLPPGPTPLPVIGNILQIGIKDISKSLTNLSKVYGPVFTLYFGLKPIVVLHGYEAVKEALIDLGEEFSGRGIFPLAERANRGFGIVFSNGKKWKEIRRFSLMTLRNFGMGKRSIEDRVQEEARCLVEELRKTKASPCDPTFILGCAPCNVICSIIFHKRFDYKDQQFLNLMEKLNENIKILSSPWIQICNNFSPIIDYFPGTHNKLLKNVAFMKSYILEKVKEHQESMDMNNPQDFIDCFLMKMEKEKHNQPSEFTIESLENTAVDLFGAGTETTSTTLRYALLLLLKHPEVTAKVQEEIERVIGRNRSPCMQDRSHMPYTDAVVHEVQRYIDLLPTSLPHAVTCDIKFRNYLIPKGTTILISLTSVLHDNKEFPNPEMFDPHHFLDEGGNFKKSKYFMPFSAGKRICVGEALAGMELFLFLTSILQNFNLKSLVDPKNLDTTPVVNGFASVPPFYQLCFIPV
Sequence of Cytochrome P450 1A2 (Homo sapiens) (P05177 whole entry, looked up): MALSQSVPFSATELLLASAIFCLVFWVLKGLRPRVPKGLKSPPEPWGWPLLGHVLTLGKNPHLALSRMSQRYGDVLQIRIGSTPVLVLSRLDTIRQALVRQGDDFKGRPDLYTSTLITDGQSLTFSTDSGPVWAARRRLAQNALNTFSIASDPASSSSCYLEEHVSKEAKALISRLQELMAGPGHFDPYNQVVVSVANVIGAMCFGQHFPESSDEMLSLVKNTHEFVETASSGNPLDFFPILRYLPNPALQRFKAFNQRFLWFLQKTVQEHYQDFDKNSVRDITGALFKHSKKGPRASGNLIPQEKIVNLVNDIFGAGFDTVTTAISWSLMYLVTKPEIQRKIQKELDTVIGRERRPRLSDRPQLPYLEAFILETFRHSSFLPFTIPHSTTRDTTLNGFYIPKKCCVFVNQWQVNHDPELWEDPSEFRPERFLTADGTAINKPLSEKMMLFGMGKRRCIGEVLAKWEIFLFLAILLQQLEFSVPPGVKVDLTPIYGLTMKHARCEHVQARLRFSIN
Sequence of Cytochrome P450 2D6 (Homo sapiens) (P10635 whole entry, looked up): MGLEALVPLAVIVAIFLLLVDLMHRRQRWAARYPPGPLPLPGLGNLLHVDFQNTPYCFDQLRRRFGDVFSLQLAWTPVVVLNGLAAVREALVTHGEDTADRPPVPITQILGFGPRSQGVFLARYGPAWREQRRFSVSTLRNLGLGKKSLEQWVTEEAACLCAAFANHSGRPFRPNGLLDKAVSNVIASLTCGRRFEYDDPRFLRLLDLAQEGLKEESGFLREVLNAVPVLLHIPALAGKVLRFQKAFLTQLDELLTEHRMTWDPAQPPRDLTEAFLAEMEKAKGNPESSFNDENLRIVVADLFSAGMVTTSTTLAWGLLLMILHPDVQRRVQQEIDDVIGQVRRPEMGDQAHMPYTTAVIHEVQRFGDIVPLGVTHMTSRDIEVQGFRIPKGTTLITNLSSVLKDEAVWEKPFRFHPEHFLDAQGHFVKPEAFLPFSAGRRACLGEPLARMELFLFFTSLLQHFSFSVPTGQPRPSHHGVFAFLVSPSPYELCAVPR
Sequence of Thyrotropin-releasing hormone receptor (Homo sapiens) (P34981 whole entry, looked up): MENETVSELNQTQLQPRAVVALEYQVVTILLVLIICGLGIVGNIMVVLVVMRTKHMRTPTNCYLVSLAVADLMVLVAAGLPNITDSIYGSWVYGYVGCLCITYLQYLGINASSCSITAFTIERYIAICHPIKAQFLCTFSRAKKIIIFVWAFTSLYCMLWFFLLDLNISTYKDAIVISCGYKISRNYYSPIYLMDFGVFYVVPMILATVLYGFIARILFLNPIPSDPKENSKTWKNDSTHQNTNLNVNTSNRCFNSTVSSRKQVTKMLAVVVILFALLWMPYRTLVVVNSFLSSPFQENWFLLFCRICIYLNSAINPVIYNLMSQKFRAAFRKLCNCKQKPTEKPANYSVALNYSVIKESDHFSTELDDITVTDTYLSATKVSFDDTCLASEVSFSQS
Sequence of Cytochrome P450 2C19 (Homo sapiens) (P33261 whole entry, looked up): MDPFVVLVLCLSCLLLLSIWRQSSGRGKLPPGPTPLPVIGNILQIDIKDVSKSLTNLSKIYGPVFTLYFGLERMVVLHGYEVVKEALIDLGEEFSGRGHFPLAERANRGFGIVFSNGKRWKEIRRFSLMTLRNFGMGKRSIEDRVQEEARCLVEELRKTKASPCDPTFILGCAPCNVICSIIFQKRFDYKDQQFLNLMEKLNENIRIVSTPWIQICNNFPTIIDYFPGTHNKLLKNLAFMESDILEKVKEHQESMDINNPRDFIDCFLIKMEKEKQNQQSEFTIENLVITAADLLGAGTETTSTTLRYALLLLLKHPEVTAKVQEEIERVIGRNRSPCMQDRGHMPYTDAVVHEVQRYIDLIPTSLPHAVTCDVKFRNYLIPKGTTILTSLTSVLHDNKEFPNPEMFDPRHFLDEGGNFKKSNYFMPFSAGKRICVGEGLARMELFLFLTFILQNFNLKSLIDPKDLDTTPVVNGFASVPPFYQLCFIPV
Sequence of Nuclear receptor subfamily 1 group I member 2 (Rattus norvegicus) (Q9R1A7 whole entry, looked up): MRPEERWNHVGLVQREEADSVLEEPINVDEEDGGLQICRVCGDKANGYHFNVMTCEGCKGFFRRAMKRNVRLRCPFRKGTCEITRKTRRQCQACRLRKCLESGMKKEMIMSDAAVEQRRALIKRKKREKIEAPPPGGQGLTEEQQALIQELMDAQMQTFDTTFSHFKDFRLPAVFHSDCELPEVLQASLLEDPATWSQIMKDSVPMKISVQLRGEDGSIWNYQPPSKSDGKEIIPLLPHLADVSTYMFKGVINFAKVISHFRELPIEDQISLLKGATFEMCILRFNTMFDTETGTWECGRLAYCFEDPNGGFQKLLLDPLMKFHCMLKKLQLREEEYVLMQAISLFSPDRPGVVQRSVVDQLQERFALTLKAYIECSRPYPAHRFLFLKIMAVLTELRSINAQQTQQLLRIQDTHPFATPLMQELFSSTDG
Sequence of Nuclear receptor subfamily 1 group I member 2 (Homo sapiens) (O75469 whole entry, looked up): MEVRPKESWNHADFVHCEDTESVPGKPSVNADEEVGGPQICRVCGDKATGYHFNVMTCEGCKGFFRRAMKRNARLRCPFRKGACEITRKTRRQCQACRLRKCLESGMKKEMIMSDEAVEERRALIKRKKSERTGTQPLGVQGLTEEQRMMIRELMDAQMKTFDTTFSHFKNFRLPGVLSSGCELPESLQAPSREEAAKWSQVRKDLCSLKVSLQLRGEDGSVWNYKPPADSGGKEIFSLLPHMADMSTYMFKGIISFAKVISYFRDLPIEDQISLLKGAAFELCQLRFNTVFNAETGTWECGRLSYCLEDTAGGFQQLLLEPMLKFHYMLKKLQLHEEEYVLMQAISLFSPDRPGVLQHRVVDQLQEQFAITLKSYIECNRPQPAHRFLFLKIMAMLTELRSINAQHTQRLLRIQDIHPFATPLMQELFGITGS
Sequence of Voltage-gated inwardly rectifying potassium channel KCNH2 (Homo sapiens) (Q12809 whole entry, looked up): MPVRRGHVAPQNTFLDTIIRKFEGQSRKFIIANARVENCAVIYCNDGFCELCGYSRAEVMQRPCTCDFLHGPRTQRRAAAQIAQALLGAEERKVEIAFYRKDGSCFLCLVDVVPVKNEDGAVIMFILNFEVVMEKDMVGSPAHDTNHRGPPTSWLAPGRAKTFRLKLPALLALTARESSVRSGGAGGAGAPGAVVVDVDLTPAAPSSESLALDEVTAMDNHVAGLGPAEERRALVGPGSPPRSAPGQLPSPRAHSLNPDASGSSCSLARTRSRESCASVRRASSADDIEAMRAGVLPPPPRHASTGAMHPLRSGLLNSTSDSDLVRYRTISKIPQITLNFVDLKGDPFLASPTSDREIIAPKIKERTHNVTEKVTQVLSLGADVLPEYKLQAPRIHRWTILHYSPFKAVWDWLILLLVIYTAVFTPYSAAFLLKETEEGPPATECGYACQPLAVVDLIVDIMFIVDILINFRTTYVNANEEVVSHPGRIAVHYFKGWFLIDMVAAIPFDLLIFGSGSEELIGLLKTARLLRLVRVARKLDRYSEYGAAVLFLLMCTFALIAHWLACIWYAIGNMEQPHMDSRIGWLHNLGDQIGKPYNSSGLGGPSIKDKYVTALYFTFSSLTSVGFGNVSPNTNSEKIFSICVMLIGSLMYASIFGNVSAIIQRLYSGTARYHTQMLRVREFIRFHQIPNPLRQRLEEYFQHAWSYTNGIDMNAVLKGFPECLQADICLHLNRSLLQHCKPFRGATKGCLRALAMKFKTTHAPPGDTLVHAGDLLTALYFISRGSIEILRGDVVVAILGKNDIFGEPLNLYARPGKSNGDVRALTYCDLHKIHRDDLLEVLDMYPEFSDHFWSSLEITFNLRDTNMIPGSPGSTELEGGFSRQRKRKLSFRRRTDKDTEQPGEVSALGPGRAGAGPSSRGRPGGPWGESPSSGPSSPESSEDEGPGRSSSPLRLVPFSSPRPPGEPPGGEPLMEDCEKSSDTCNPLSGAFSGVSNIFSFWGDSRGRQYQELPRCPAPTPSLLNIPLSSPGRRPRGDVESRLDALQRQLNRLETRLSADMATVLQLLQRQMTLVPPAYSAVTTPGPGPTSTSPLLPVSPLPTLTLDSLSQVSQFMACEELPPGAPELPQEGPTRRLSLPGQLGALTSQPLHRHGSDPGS

CCN(CC)c1ccc(N=Nc2ccccc2)cc1
active: Potency [3] 27.3 µM | Potency [6] 27.3 µM | Potency [7] 1.37 µM | Potency [8] 20 µM | Potency [9] 10 µM | Potency [10] 11.2 µM
inactive: Potency [1] | outcome [2] | Potency [4] | Potency [5] | Potency [11]

CCCCCCCCCCCCCCCCCCNC(=O)OC1CCN(C(=O)OC[C@H](COC(=O)N(Cc2cccc[n+]2CC)C(=O)c2ccccc2OC)OC)CC1
inactive: Potency [12] | Potency [13] | Potency [4] | Potency [5] | Potency [7] | Potency [10]
active: Potency [3] 26.6 µM | Potency [14] 29.8 µM | Potency [15] 27.5 µM | Potency [8] 43.6 µM | Potency [9] 30.9 µM

COc1cc(/C=C/C(=O)CC(=O)/C=C/c2ccc(O)c(OC)c2)ccc1O
inactive: Potency [12] | Potency [5] | max activation [16] 8.99% | Potency [17] | Potency [18]
active: Potency [3] 30.8 µM | Potency [14] 43.5 µM | Potency [6] 30.8 µM | Potency [7] 24.5 µM | Potency [15] 35.8 µM | Potency [8] 10.1 µM | Potency [10] 31.9 µM

S=C1NC=NC2N=CNC12 (centres undefined)
inactive: outcome [2] | Potency [12] | Potency [13] | Potency [3] | Potency [4] | Potency [5] | Potency [6] | Potency [11]
active: Potency [19] 3.47 µM | Potency [7] 21.7 µM | Potency [8] 25.2 µM | Potency [10] 71 µM

O=C(Nc1ccccc1)c1cc(Cl)ccc1O
inactive: outcome [2] | Potency [12] | Potency [13] | Potency [4] | Potency [5] | Potency [11]
active: Potency [3] 12.2 µM | Potency [14] 17.2 µM | Potency [7] 15.4 µM | Potency [15] 39.9 µM | Potency [8] 35.6 µM | Potency [9] 17.8 µM | Potency [10] 12.6 µM

O=C(O)c1ccccc1O
inactive: max activation [16] -4.21%

CCCCCCCCCCCCOS(=O)(=O)O
inactive: max activation [16] -3.52%

CNCCC=C1c2ccccc2CCc2ccccc21
inactive: max activation [16] -3.34%
active: Potency [17] 7.08 µM

Cc1ccc(S(=O)(=O)C(I)I)cc1
inactive: outcome [2] | Potency [4]
active: Potency [1] 49 µM | Potency [12] 10.7 µM | Potency [3] 27.3 µM | Potency [14] 15.4 µM | Potency [5] 12.2 µM | Potency [6] 54.5 µM | Potency [7] 19.3 µM | Potency [8] 1.59 µM | Potency [9] 1.12 µM | Potency [10] 31.7 µM

COc1ccc(OC)c(N=Nc2c(O)ccc3ccccc23)c1
inactive: outcome [2] | Potency [12] | Potency [13] | Potency [4] | Potency [5] | Potency [11]
active: Potency [1] 43.6 µM | Potency [3] 10.9 µM | Potency [14] 21.7 µM | Potency [6] 27.3 µM | Potency [7] 9.69 µM | Potency [8] 10 µM | Potency [9] 6.33 µM | Potency [10] 0.894 µM
